# Measurements: the supplement of paper PMC8728848
# The sample as a whole holds a higher share of the strongest signals than the screen did.
# Tests used:
# Test in all cases: glycan array binding signal (z-score within array); higher = stronger binding
# Details in all cases: glycan notation: IUPAC condensed, linker removed
# [1] = biological target: Fuc(a1-2)Gal(b1-3)GalNAc(b1-3)Gal(a1-4)Gal(b1-4)Glc
# Summary of the method: (§1)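 The binding signal is a Z-score computed within each array. Data were drawn from 3228 arrays in the Consortium for Functional Glycomics database, restricted to those with a known protein sequence. Scores were averaged over arrays of the same protein sequence at different concentrations or buffers, and over linkers, and negative values can be taken as non-binding.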
# [2] = biological target: Fuc(a1-2)Gal(b1-4)[Fuc(a1-3)]GlcNAc
# Summary of the method: as §1
# [3] = biological target: Fuc(a1-2)[Gal(a1-3)]Gal(b1-3)GlcNAc(b1-6)GalNAc
# Summary of the method: as §1
# [4] = biological target: Fuc(a1-2)[GalNAc(a1-3)]Gal(b1-4)GlcNAc(b1-3)Gal(b1-4)GlcNAc
# Summary of the method: as §1
# [5] = biological target: Fuc(a1-2)[GalNAc(a1-4)]Gal(b1-4)GlcNAc
# Summary of the method: as §1
# [6] = biological target: Fuc(a1-2)[GalNAc(b1-3)]Gal
# Summary of the method: as §1
# [7] = biological target: Fuc(a1-3)[Gal(b1-4)]GlcNAc(b1-2)Man(a1-3)[Fuc(a1-3)[Gal(b1-4)]GlcNAc(b1-2)Man(a1-6)]Man(b1-4)GlcNAc(b1-4)GlcNAc
# Summary of the method: as §1
# [8] = biological target: Gal(a1-3)Gal(b1-3)GlcNAc(b1-3)GalNAc
# Summary of the method: as §1
# [9] = biological target: Gal(a1-3)Gal(b1-3)GlcNAc(b1-6)GalNAc
# Summary of the method: as §1
# [10] = biological target: Gal(a1-3)Gal(b1-4)GlcNAc(b1-6)GalNAc
# Summary of the method: as §1
# [11] = biological target: Gal(b1-3)GlcNAc(b1-6)GalNAc
# Summary of the method: as §1
# Gal(b1-3)GlcNAc6S = biological target: Gal(b1-3)GlcNAc6S
# Summary of the method: as §1
# [12] = biological target: Gal(b1-3)[Neu5Ac(a2-6)]GlcNAc(b1-4)Gal(b1-4)Glc
# Summary of the method: as §1
# [13] = biological target: Gal(b1-4)GlcNAc(b1-3)Gal(b1-4)GlcNAc
# Summary of the method: as §1
# [14] = biological target: Gal(b1-4)GlcNAc(b1-3)Gal(b1-4)GlcNAc(b1-3)Gal(b1-4)GlcNAc(b1-3)Gal(b1-4)GlcNAc(b1-2)[Gal(b1-4)GlcNAc(b1-3)Gal(b1-4)GlcNAc(b1-3)Gal(b1-4)GlcNAc(b1-3)Gal(b1-4)GlcNAc(b1-6)]Man(a1-6)[Gal(b1-4)GlcNAc(b1-3)Gal(b1-4)GlcNAc(b1-3)Gal(b1-4)GlcNAc(b1-3)Gal(b1-4)GlcNAc(b1-2)Man(a1-3)]Man(b1-4)GlcNAc(b1-4)[Fuc(a1-6)]GlcNAc
# Summary of the method: as §1
# Gal6P(b1-4)GlcNAc = biological target: Gal6P(b1-4)GlcNAc
# Summary of the method: as §1
# Gal6S(b1-4)GlcNAc = biological target: Gal6S(b1-4)GlcNAc
# Summary of the method: as §1
# [15] = biological target: GalNAc(b1-3)Gal(a1-4)Gal(b1-4)GlcNAc
# Summary of the method: as §1
# [16] = biological target: GalNAc(b1-3)Gal(a1-4)Gal(b1-4)GlcNAc(b1-3)Gal(b1-4)Glc
# Summary of the method: as §1
# [17] = biological target: GalNAc(b1-4)GlcNAc(b1-3)GalNAc(b1-4)GlcNAc
# Summary of the method: as §1
# [18] = biological target: GalNAc3S(b1-4)[Fuc(a1-3)]GlcNAc
# Summary of the method: as §1
# Glc(b1-4)Glc = biological target: Glc(b1-4)Glc
# Summary of the method: as §1
# [19] = biological target: GlcNAc(a1-4)Gal(b1-4)GlcNAc
# Summary of the method: as §1
# [20] = biological target: GlcNAc(b1-3)Gal(b1-4)GlcNAc(b1-3)Gal(b1-4)GlcNAc(b1-3)Gal(b1-4)GlcNAc(b1-2)Man(a1-3)[GlcNAc(b1-3)Gal(b1-4)GlcNAc(b1-3)Gal(b1-4)GlcNAc(b1-3)Gal(b1-4)GlcNAc(b1-2)Man(a1-6)]Man(b1-4)GlcNAc(b1-4)GlcNAc
# Summary of the method: as §1
# GlcNAc(b1-3)GalNAc = biological target: GlcNAc(b1-3)GalNAc
# Summary of the method: as §1
# [21] = biological target: GlcNAc(b1-4)GlcNAc(b1-4)GlcNAc(b1-4)GlcNAc(b1-4)GlcNAc(b1-4)GlcNAc
# Summary of the method: as §1
# GlcNAc(b1-6)GalNAc = biological target: GlcNAc(b1-6)GalNAc
# Summary of the method: as §1
# [22] = biological target: Man(a1-3)[Man(a1-6)]Man(a1-6)[Man(a1-2)Man(a1-3)]Man(b1-4)GlcNAc(b1-4)GlcNAc
# Summary of the method: as §1
# [23] = biological target: Man(a1-3)[Man(a1-6)]Man(b1-4)GlcNAc(b1-4)GlcNAc
# Summary of the method: as §1
# [24] = biological target: Man(a1-3)[Man(a1-6)]Man(b1-4)GlcNAc(b1-4)[Fuc(a1-6)]GlcNAc
# Summary of the method: as §1
# Man(b1-4)GlcNAc = biological target: Man(b1-4)GlcNAc
# Summary of the method: as §1
# [25] = biological target: Neu5Ac(a2-3)Gal(b1-3)GalNAc(b1-4)[Neu5Ac(a2-3)]Gal(b1-4)Glc
# Summary of the method: as §1
# [26] = biological target: Neu5Ac(a2-3)Gal(b1-3)GlcNAc(b1-6)GalNAc
# Summary of the method: as §1
# [27] = biological target: Neu5Ac(a2-3)Gal(b1-4)GlcNAc(b1-2)Man(a1-3)[Neu5Ac(a2-6)Gal(b1-4)GlcNAc(b1-2)Man(a1-6)]Man(b1-4)GlcNAc(b1-4)GlcNAc
# Summary of the method: as §1
# [28] = biological target: Neu5Ac(a2-3)Gal(b1-4)GlcNAc(b1-3)Gal
# Summary of the method: as §1
# [29] = biological target: Neu5Ac(a2-3)Gal(b1-4)GlcNAc(b1-6)GalNAc
# Summary of the method: as §1
# [30] = biological target: Neu5Ac(a2-3)Gal6S(b1-4)GlcNAc
# Summary of the method: as §1
# [31] = biological target: Neu5Ac(a2-6)Gal(b1-4)GlcNAc(b1-2)Man(a1-6)[Gal(b1-4)GlcNAc(b1-2)Man(a1-3)]Man(b1-4)GlcNAc(b1-4)GlcNAc
# Summary of the method: as §1
# [32] = biological target: Neu5Ac(a2-6)GalNAc(b1-4)GlcNAc6S
# Summary of the method: as §1
# [33] = biological target: Neu5Ac(a2-8)Neu5Ac(a2-3)Gal(b1-3)GalNAc(b1-4)[Neu5Ac(a2-8)Neu5Ac(a2-3)]Gal(b1-4)Glc
# Summary of the method: as §1
# [34] = biological target: Neu5Ac(a2-8)Neu5Ac(a2-8)Neu5Ac(a2-8)Neu5Ac(a2-3)[GalNAc(b1-4)]Gal(b1-4)Glc
# Summary of the method: as §1
# Neu5Gc(a2-3)Gal(b1-4)Glc = biological target: Neu5Gc(a2-3)Gal(b1-4)Glc
# Summary of the method: as §1
binder,measurement,setting,value
DC-ASGPR S+GEE (Homo sapiens) (protein) MTRTYENFQYLENKVKVQGFKNGPLPLQSLLQRLRSGPCHLLLSLGLGLLLLVIICVVGFQNSKFQRDLVTLRTDFSNFTSNTVAEIQALTSQGSSLEETIASLKAEVEGFKQERQAVHSEMLLRVQQLVQDLKKLTCQVATINNNGEEASTEGTCCPVNWVEHQDSCYWFSHSGMSWAEAEKYCQLKNAHLVVINSREEQNFVQKYLGSAYTWMGLSDPEGAWKWVDGTDYATGFQNWKPGQPDDWQGHGLGGGEDCAHFHPDGRWNDDVCQRPYHWVCEAGLGQTSQESH,glycan array binding signal (z-score),[1],0.011
same,glycan array binding signal (z-score),[2],-0.28
same,glycan array binding signal (z-score),[3],3.42
same,glycan array binding signal (z-score),[4],0.807
same,glycan array binding signal (z-score),[5],3.75
same,glycan array binding signal (z-score),[6],4
same,glycan array binding signal (z-score),[7],-0.015
same,glycan array binding signal (z-score),[8],-0.224
same,glycan array binding signal (z-score),[9],4.91
same,glycan array binding signal (z-score),[10],3.92
same,glycan array binding signal (z-score),[11],3.77
same,glycan array binding signal (z-score),Gal(b1-3)GlcNAc6S,-0.332
same,glycan array binding signal (z-score),[12],-0.315
same,glycan array binding signal (z-score),[13],-0.268
same,glycan array binding signal (z-score),[14],-0.145
same,glycan array binding signal (z-score),Gal6P(b1-4)GlcNAc,-0.321
same,glycan array binding signal (z-score),Gal6S(b1-4)GlcNAc,-0.262
same,glycan array binding signal (z-score),[15],4.67
same,glycan array binding signal (z-score),[16],4.39
same,glycan array binding signal (z-score),[17],3.84
same,glycan array binding signal (z-score),[18],-0.27
same,glycan array binding signal (z-score),Glc(b1-4)Glc,-0.376
same,glycan array binding signal (z-score),[19],-0.318
same,glycan array binding signal (z-score),[20],-0.276
same,glycan array binding signal (z-score),GlcNAc(b1-3)GalNAc,-0.312
same,glycan array binding signal (z-score),[21],-0.22
same,glycan array binding signal (z-score),GlcNAc(b1-6)GalNAc,3.74
same,glycan array binding signal (z-score),[22],-0.252
same,glycan array binding signal (z-score),[23],-0.021
same,glycan array binding signal (z-score),[24],-0.295
same,glycan array binding signal (z-score),Man(b1-4)GlcNAc,-0.339
same,glycan array binding signal (z-score),[25],-0.329
same,glycan array binding signal (z-score),[26],4.84
same,glycan array binding signal (z-score),[27],-0.297
same,glycan array binding signal (z-score),[28],-0.325
same,glycan array binding signal (z-score),[29],4.38
same,glycan array binding signal (z-score),[30],-0.32
same,glycan array binding signal (z-score),[31],-0.355
same,glycan array binding signal (z-score),[32],0.608
same,glycan array binding signal (z-score),[33],-0.342
same,glycan array binding signal (z-score),[34],1.61
same,glycan array binding signal (z-score),Neu5Gc(a2-3)Gal(b1-4)Glc,-0.351
